In all, about 5,500 compounds went through this assay and about 2,000 (36%) were called active. Roughly 18% stayed inconclusive and do not appear here. Rule as the data show it: active = normalized growth mostly below about 0.91 (no sharp cut-off); inconclusive = no clear call, values can overlap the other calls; inactive = mostly above about 0.92. This is one part of the list.
Assay: chemical genetic growth profiling, strain panel (AID 1159580);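 also: tested at 20 µM; growth read once vehicle control cultures reached saturation at 30 °C; 1 = growth at the plate median or of vehicle wells; lower values mean less growth of the strain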
Conditions: S. cerevisiae deletion strains, growth OD
[1] = locus YDL101C, strain DUN1, hits give low values
[2] = locus YHR030C, strain SLT2, hits give low values

Measured: normalized growth

N#Cc1ccc(S(=O)(=O)Nc2ccccc2Oc2ccc(Cl)cc2Cl)cc1
active: locus YLR113W, strain HOG1, hits give low values 0.836
inactive: locus YAR019C, strain CDC15, hits give low values 0.98 | locus YBL105C, strain PKC1, hits give low values 0.98 | locus YBR135W, strain CKS1, hits give low values 0.976 | locus YBR136W, strain MEC1, hits give low values 0.985 | locus YBR160W, strain CDC28, hits give low values 0.983 | locus YDL017W, strain CDC7, hits give low values 0.979 | locus YDL028C, strain MPS1, hits give low values 0.979 | [1] 0.986 | locus YDL108W, strain KIN28, hits give low values 0.973 | locus YDL132W, strain cdc53, hits give low values 0.979 | locus YDL214C, strain PRR2, hits give low values 0.968 | locus YDR052C, strain DBF4, hits give low values 0.979 | locus YDR054C, strain cdc34, hits give low values 0.974 | locus YDR226W, strain ADK1, hits give low values 0.969 | locus YDR477W, strain SNF1, hits give low values 0.935 | locus YER123W, strain YCK3, hits give low values 0.948 | locus YER133W, strain GLC7, hits give low values 0.928 | locus YFL009W, strain cdc4, hits give low values 0.987 | locus YFL029C, strain CAK1, hits give low values 0.979 | locus YFR003C, strain YPI1, hits give low values 0.974 | locus YFR019W, strain FAB1, hits give low values 0.955 | locus YFR028C, strain CDC14, hits give low values 0.98 | locus YGR040W, strain KSS1, hits give low values 0.945 | locus YGR052W, strain FMP48, hits give low values 0.985 | locus YGR092W, strain DBF2, hits give low values 0.879 | [2] 0.88 | locus YHR079C, strain IRE1, hits give low values 0.931 | locus YHR082C, strain KSP1, hits give low values 1.07 | locus YHR205W, strain SCH9, hits give low values 0.936 | locus YIL147C, strain SLN1, hits give low values 0.986 | locus YJL095W, strain BCK1, hits give low values 0.905 | locus YJL128C, strain PBS2, hits give low values 0.961 | locus YJL157C, strain FAR1, hits give low values 0.947 | locus YJR016C, strain ILV3, hits give low values 0.97 | locus YJR066W, strain TOR1 (second series), hits give low values 0.9 | locus YJR066W, strain TOR1, hits give low values 1.04 | locus YKL048C, strain ELM1, hits give low values 0.959 | locus YKL067W, strain YNK1, hits give low values 0.973 | locus YKL101W, strain HSL1, hits give low values 0.957 | locus YKL193C, strain SDS22, hits give low values 0.978 | locus YKL203C, strain TOR2, hits give low values 1.02 | locus YLR133W, strain CKI1, hits give low values 0.972 | locus YLR403W, strain SFP1, hits give low values 0.912 | locus YML070W, strain DAK1, hits give low values 0.94 | locus YMR001C, strain CDC5, hits give low values 0.982 | locus YMR205C, strain PFK2 (second series), hits give low values 0.972 | locus YMR277W, strain FCP1, hits give low values 0.973 | locus YNL006W, strain LST8, hits give low values 0.977 | locus YNL020C, strain ARK1, hits give low values 0.965 | locus YNL161W, strain CBK1, hits give low values 0.982 | locus YNL183C, strain NPR1, hits give low values 1.08 | locus YNL207W, strain RIO2, hits give low values 0.979 | locus YNL222W, strain SSU72, hits give low values 0.978 | locus YNL307C, strain MCK1 (second series), hits give low values 0.965 | locus YOL078W, strain AVO1, hits give low values 0.971 | locus YOL136C, strain PFK27, hits give low values 0.967 | locus YOR061W, strain CKA2, hits give low values 0.872 | locus YOR119C, strain RIO1, hits give low values 1.01 | locus YOR231W, strain MKK1, hits give low values 1.01 | locus YOR329C, strain SCD5, hits give low values 0.982 | locus YPL031C, strain PHO85, hits give low values 0.926 | locus YPL153C, strain RAD53, hits give low values 0.945 | locus YPL204W, strain HRR25, hits give low values 0.949 | locus YPL209C, strain IPL1, hits give low values 0.983 | locus YPL256C, strain CLN2, hits give low values 0.967 | locus YPR025C, strain CCL1, hits give low values 0.976 | locus YPR106W, strain ISR1, hits give low values 0.96 | locus YPR111W, strain DBF20, hits give low values 0.963 | strain NNK1, hits give low values 0.981 | strain TSCII, hits give low values 0.99

COc1ccc(S(=O)(=O)Nc2ccccc2Oc2ccc(Cl)cc2Cl)cc1OC
inactive: locus YAL013W, strain DEP1, hits give low values 1.01 | locus YBR229C, strain ROT2, hits give low values 1.01 | locus YCL061C, strain MRC1, hits give low values 1.07 | [1] 1.08 | locus YDL134C, strain PPH21, hits give low values 1.01 | locus YDR150W, strain NUM1, hits give low values 0.933 | locus YEL061C, strain CIN8, hits give low values 0.999 | locus YGR078C, strain PAC10, hits give low values 1.04 | locus YGR229C, strain SMI1, hits give low values 0.995 | [2] 1.06 | locus YHR087W, strain rtc3, hits give low values 0.988 | locus YJL187C, strain SWE1, hits give low values 1 | locus YJR043C, strain POL32, hits give low values 1.05 | locus YJR075W, strain HOC1, hits give low values 1 | locus YKL190W, strain CNB1, hits give low values 1.01 | locus YLR039C, strain RIC1, hits give low values 1.06 | locus YLR058C, strain SHM2 (second series), hits give low values 0.988 | locus YLR085C, strain ARP6, hits give low values 1.08 | locus YLR262C, strain YPT6, hits give low values 0.99 | locus YML094W, strain GIM5, hits give low values 1 | locus YMR219W, strain ESC1, hits give low values 1 | locus YMR263W, strain SAP30, hits give low values 0.967 | locus YMR307W, strain GAS1, hits give low values 0.986 | locus YNL128W, strain TEP1, hits give low values 1 | locus YNL153C, strain GIM3, hits give low values 1.03 | locus YNL298W, strain CLA4 (second series), hits give low values 1.05 | locus YNL322C, strain KRE1, hits give low values 0.988 | locus YNR030W, strain Alg12, hits give low values 1.02 | locus YPL055C, strain LGE1, hits give low values 0.959 | locus YPL241C, strain CIN2, hits give low values 1.03 | locus YPR135W, strain CTF4, hits give low values 1.03

— PubChem BioAssay AID1159580 (chemical genetic matrix, 2015)
